Reference: PubChem BioAssay (NCI)
About 79,000 compounds went through this panel and 15% of them were active in at least one assay; those are over-represented in the sample as a whole. Calls of active or inactive are those of the source. Cut-off read from the data, not from the text of the source: active = growth inhibition above about 70%; inactive = the rest.

How the values were obtained:
[1] = NCI Yeast Anticancer Drug Screen. Data for the rad52 strain (AID 147);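 note: 0% = growth of vehicle-treated control cultures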; conditions: S. cerevisiae rad52 mutant growth inhibition, hits give high values
How it was run: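 Inhibition of yeast growth, referenced to vehicle controls, was the measured output for a strain with defective DNA damage repair.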

[2] = NCI Yeast Anticancer Drug Screen. Data for the wt1 strain (AID 149);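 note: 0% = growth of vehicle-treated wt1 cultures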; conditions: S. cerevisiae wt1 strain (SPY 50644) growth inhibition, hits give high values
How it was run: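 Measured: growth of wt1 yeast under compound versus vehicle treatment, reported as inhibition.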

[3] = NCI Yeast Anticancer Drug Screen. Data for the rad50EPP+ strain (AID 151);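 note: 0% = growth of vehicle-treated control cultures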; conditions: S. cerevisiae rad50 mutant strain, hits give high values
How it was run: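 Genetically defined yeast (rad50EPP+, DNA damage repair alteration) is grown with compound, and inhibition of growth is expressed relative to vehicle-treated controls.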

[4] = NCI Yeast Anticancer Drug Screen. Data for the mgt1 strain (AID 153); conditions: S. cerevisiae mgt1 mutant growth inhibition, hits give high values
How it was run: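 In the mgt1 strain, test compounds were added and growth inhibition was determined relative to vehicle-treated controls.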

[5] = NCI Yeast Anticancer Drug Screen. Data for the rad50 strain (AID 155);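 note: 0% = growth of vehicle-only cultures of the same strain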; conditions: S. cerevisiae rad50 strain growth inhibition, hits give high values
How it was run: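 Growth of the mutant yeast was measured after compound exposure and referenced to vehicle-treated cultures.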

[6] = NCI Yeast Anticancer Drug Screen. Data for the mec2-1 strain (AID 157); conditions: S. cerevisiae mec2-1 strain, hits give high values
How it was run: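 Each compound was tested on mec2-1 yeast, a strain altered in DNA damage repair or cell cycle control. Growth inhibition is reported relative to vehicle.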

[7] = NCI Yeast Anticancer Drug Screen. Data for the rad14 strain (AID 159);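 note: 0% = growth of vehicle-treated control cultures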; conditions: S. cerevisiae rad14 strain growth inhibition, hits give high values
How it was run: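 Here, inhibition of yeast growth was measured after compound exposure, using a strain with a genetic defect in DNA damage repair and vehicle-treated cultures as the reference.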

[8] = NCI Yeast Anticancer Drug Screen. Data for the sgs1 mgt1 strain (AID 161);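 note: 0% = growth of cultures given vehicle only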; conditions: S. cerevisiae sgs1 mgt1 strain, hits give high values
How it was run: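 Test agents were incubated with a DNA-repair-mutant yeast strain. Growth was then read and compared against vehicle-treated controls.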

[9] = NCI Yeast Anticancer Drug Screen. Data for the CLN2oe strain (AID 163);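 note: 0% = growth of vehicle-only control cultures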; conditions: S. cerevisiae CLN2oe strain, hits give high values
How it was run: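 First, the altered yeast strain was treated with each compound; second, its growth was measured; finally, inhibition was derived by comparison with vehicle controls.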

[10] = NCI Yeast Anticancer Drug Screen. Data for the cln2 rad14 strain (AID 165);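 note: 0% = growth equal to vehicle treated cultures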; conditions: S. cerevisiae cln2 rad14 strain, hits give high values
How it was run: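 Test compounds were added to cln2 rad14 yeast cultures; inhibition of growth was then determined by comparison with vehicle treatment.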

[11] = NCI Yeast Anticancer Drug Screen. Data for the bub3 strain (AID 167); conditions: S. cerevisiae bub3 mutant strain, hits give high values
How it was run: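 Whole-cell yeast assay. The mutant strain was incubated with compounds, and growth inhibition was determined by comparison with vehicle-treated cells.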

[12] = NCI Yeast Anticancer Drug Screen. Data for the wt2 strain (AID 169);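 note: 0% = growth of vehicle-treated yeast cultures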; conditions: S. cerevisiae wt2 strain growth inhibition, hits give high values
How it was run: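 The panel's yeast strains carry defined changes in DNA repair or cell cycle genes. Each strain is grown with compound, and growth loss is scored relative to vehicle.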

[13] = NCI Yeast Anticancer Drug Screen. Data for the mlh1 strain (AID 171);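 note: 0% = growth of vehicle-treated control cultures of the same strain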; conditions: S. cerevisiae mlh1 strain growth inhibition, hits give high values
How it was run: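 Inhibition values reflect reduced yeast growth in the presence of compound, referenced to vehicle controls, using a strain chosen for its alteration in DNA repair or cell cycle control.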

[14] = NCI Yeast Anticancer Drug Screen. Data for the sgs1 strain (AID 173);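 note: 0% = growth of vehicle-only control cultures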; conditions: S. cerevisiae sgs1 mutant, hits give high values
How it was run: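 Vehicle-treated cultures served as reference for growth inhibition of a yeast strain altered in DNA damage repair or cell cycle control after compound exposure.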

[15] = NCI Yeast Anticancer Drug Screen. Data for the mlh1 rad18 strain (AID 175); conditions: S. cerevisiae mlh1 rad18 strain growth inhibition, hits give high values
How it was run: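 Inhibition values reflect reduced growth of mutant yeast versus vehicle-treated controls following compound exposure; the mutations affect DNA damage repair.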

[16] = NCI Yeast Anticancer Drug Screen. Data for the rad18 strain (AID 177); conditions: S. cerevisiae rad18 mutant growth inhibition, hits give high values
How it was run: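 Steps: expose repair-mutant yeast to compound; measure growth; express as inhibition relative to vehicle control.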

[17] = at 5.0 µM (retest, dose inferred, filed as 0.5)
[18] = at 50.0 µM (retest, dose inferred, filed as 5.0)

Measured: growth inhibition

CC1OCC2OC(C)OC(C3C4=C(CC(C)(C)CC4=O)OC4=C3C(=O)CC(C)(C)C4)C2O1 (stereo not drawn)
active: [5]; at 50.0 µM 82.2% | [5]; at 100.0 µM 80% | [15]; at 50.0 µM 80.7% | [16]; at 33.0 µM 78% | [16]; at 100.0 µM 91%
inactive: [1]; at 1.2 µM 0% | [1]; at 3.7 µM 4% | [1]; at 11.0 µM 17% | [1]; at 33.0 µM 38% | [1]; at 100.0 µM 56% | [2]; at 1.2 µM -2% | [2]; at 3.7 µM 2% | [2]; at 11.0 µM 6% | [2]; at 33.0 µM 24% | [2]; at 100.0 µM 45% | [3]; at 1.2 µM -3% | [3]; at 3.7 µM -5% | [3]; at 11.0 µM -4% | [3]; at 33.0 µM -1% | [3]; at 100.0 µM 1% | [4]; at 1.2 µM -1% | [4]; at 3.7 µM 2% | [4]; at 11.0 µM 2% | [4]; at 33.0 µM 2% | [4]; at 100.0 µM 21% | [5]; at 1.2 µM 7% | [5]; at 3.7 µM -32% | [5]; [17] 10% | [5]; at 11.0 µM 49% | [5]; at 33.0 µM 61% | [5]; [18] 57% | [6]; at 1.2 µM 0% | [6]; at 3.7 µM 3% | [6]; [17] 7% | [6]; at 11.0 µM 12% | [6]; at 33.0 µM 28% | [6]; [18] -18% | [6]; at 50.0 µM 27.4% | [6]; at 100.0 µM 46% | [7]; at 1.2 µM -1% | [7]; at 3.7 µM -1% | [7]; at 11.0 µM 5% | [7]; at 33.0 µM 18% | [7]; at 100.0 µM 41% | [8]; [17] 5% | [8]; [18] 37% | [8]; at 50.0 µM 40.7% | [9]; at 1.2 µM -2% | [9]; at 3.7 µM -4% | [9]; at 11.0 µM -2% | [9]; at 33.0 µM -2% | [9]; at 100.0 µM -3% | [10]; [17] 5% | [10]; [18] 15% | [10]; at 50.0 µM 3.55% | [11]; at 1.2 µM 1% | [11]; at 3.7 µM 2% | [11]; [17] -46% | [11]; at 11.0 µM 7% | [11]; at 33.0 µM 29% | [11]; [18] 32% | [11]; at 50.0 µM 57.8% | [11]; at 100.0 µM 66% | [12]; at 1.2 µM -1% | [12]; at 3.7 µM 9% | [12]; at 11.0 µM 1% | [12]; at 33.0 µM 4% | [12]; at 100.0 µM 23% | [13]; at 1.2 µM 1% | [13]; at 3.7 µM 2% | [13]; at 11.0 µM 4% | [13]; at 33.0 µM 8% | [13]; at 100.0 µM 25% | [14]; at 1.2 µM -2% | [14]; at 3.7 µM 1% | [14]; at 11.0 µM 9% | [14]; at 33.0 µM 32% | [14]; at 100.0 µM 65% | [15]; [17] 9% | [15]; [18] 46% | [16]; at 1.2 µM 3% | [16]; at 3.7 µM 18% | [16]; at 11.0 µM 43%

CC(=O)N/N=C/C(C)(C)C(C)(C)/C=N/NC(C)=O
active: [1]; at 100.0 µM 97% | [3]; at 100.0 µM 71% | [5]; at 100.0 µM 98%
inactive: [1]; at 1.2 µM -1% | [1]; at 3.7 µM -5% | [1]; at 11.0 µM -32% | [1]; at 33.0 µM 38% | [2]; at 1.2 µM -3% | [2]; at 3.7 µM -5% | [2]; at 11.0 µM 2% | [2]; at 33.0 µM 27% | [2]; at 100.0 µM 42% | [3]; at 1.2 µM -3% | [3]; at 3.7 µM 11% | [3]; at 11.0 µM 10% | [3]; at 33.0 µM 18% | [4]; at 1.2 µM 2% | [4]; at 3.7 µM -2% | [4]; at 11.0 µM -4% | [4]; at 33.0 µM -5% | [4]; at 100.0 µM 6% | [5]; at 1.2 µM -13% | [5]; at 3.7 µM -6% | [5]; [17] 4% | [5]; at 11.0 µM 16% | [5]; at 33.0 µM 38% | [5]; [18] 51% | [5]; at 50.0 µM 50.5% | [6]; at 1.2 µM 5% | [6]; at 3.7 µM 2%
